Source: PubChem BioAssay (National Center for Advancing Translational Sciences (NCATS))
D1 antag – antagonists of human D1 dopamine receptor. P21728. HEK293 TREx D1 cells, calcium flux, dopamine EC80; stronger effect = lower value. activity change, negative = inhibition, % at 10 µM. hit rate 3.2% among 360,000. AID 504652; in the data active = activity change below about -30%
Target sequence (P21728 whole entry, looked up): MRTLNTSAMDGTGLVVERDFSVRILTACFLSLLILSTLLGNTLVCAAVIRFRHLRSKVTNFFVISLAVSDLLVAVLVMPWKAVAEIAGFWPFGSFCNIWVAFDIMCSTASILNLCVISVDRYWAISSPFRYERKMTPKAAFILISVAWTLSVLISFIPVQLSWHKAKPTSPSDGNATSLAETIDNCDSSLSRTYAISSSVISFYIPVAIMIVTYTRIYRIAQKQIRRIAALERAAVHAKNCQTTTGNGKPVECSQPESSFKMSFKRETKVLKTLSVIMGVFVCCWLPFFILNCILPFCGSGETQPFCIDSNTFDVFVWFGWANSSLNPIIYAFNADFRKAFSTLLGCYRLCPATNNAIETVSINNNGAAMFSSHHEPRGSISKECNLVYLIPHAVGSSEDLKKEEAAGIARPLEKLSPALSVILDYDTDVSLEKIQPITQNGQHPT
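Using tetracycline-induced force-coupled D1 Hek293 cells and a calcium dye, signals were followed for 180 s after compound, then for 180 s after EC80 dopamine, to detect inhibitors.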
GRP78 ERSR act – induces the endoplasmic reticulum stress response in human glioma cells; U87-MG GRP78 promoter luciferase reporter, 16 h; Potency, µM, most hits filed as activators; hit rate 0.02% among 420,000; AID 602332; active = well fitted activation curve with a large enough effect; also: series mostly up to about 76 µM; nearly all actives have a fitted effect of over 35% in size
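Stably transfected U87-MG glioma cells carrying a GRP78-based luciferase sensor; 16 h compound incubation. Luminescence end-point read 10 min after Bright-Glo addition at room temperature.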
D1 PAM – human D1 dopamine receptor positive modulation; P21728; hit rate 0.036% among 360,000; HEK293 TREx D1 cells, calcium flux, dopamine EC20 potentiation; potentiation, % at 10 µM; in the data active = potentiation above about 30%
D1 ag – human D1 receptor agonism; HEK293 T-REx D1 cells, calcium flux, agonist mode; activation, % at 2 µM; hit rate 1% among 360,000
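Agonism was scored from calcium flux recorded over 180 s (1 read/s) after pintool compound addition, following a 10-cycle baseline. Cells were inducible force-coupled HEK293 TREx D1, plated overnight at 30 C and loaded with no-wash calcium dye.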
TRHR ag – agonists of human TRH receptor; TRHR cells, calcium flux fluo-8, FDSS agonist mode; hit rate 0.18% among 360,000; AID 493084; P34981; activation, % at 2 µM
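Steps: seed TRHR cells overnight; add fluo-8 no-wash Ca dye, RT 30 min–1.5 h; record 10 s baseline; pin-transfer compounds; monitor fluorescence 1 cycle/s for the agonist window. Calcium increases flag candidate agonists.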
TRHR PAM – allosteric enhancers of human TRH receptor; hit rate 0.66% among 360,000; TRHR cells, fluo-8 calcium fluorescence, EC20 TRH enhancement; enhancement, % at 2 µM; AID 493056; in the data active = enhancement above about 30%
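TRHR-expressing cells loaded with fluo-8 calcium dye were read kinetically (ex 480/em 530) during compound addition, then stimulated with an EC20 of TRH (10 nM final). Enhancement of the Gq-mediated intracellular calcium response was scored.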
Hits are given with their value; i = inactive; nt = no result given. The list is not random: actives were taken first. Their share in the collection is about 4%. Rule as the data show it, unless noted: active = activation above about 30%; inactive = the rest.

SMILES	D1 antag	GRP78 ERSR act	D1 PAM	D1 ag	TRHR ag	TRHR PAM
CS(=O)(=O)C1=NSC2=NC(=O)/C(=C\c3cccn3-c3ccc(Cl)cc3)C(=N)N21	-35.7	i	i	i	i	i
COc1ccccc1NC(=O)c1ccc(NC2=NC3CS(=O)(=O)CC3S2)cc1 (stereo not given)	-35	i	i	i	i	i
COCCN(Cc1ccco1)C(=O)c1cc2c(Cl)nc3ccc(C)cc3c2s1	i	i	i	i	i	i
COc1ccc(OC)c(/C=C/c2sc3ccccc3[n+]2C)c1	nt	i	nt	nt	nt	nt
O=C1CC[C@H](C(=O)O)N1	nt	i	nt	nt	nt	nt
COc1cccc(Nc2nc3ccccc3nc2NS(=O)(=O)c2cccs2)c1	-32.4	i	i	i	i	i
CC(C)CN(CC(C)C)C(=O)COc1ccccc1C(N)=O	-35	i	i	i	i	i
Cc1ccc(S(=O)(=O)Nc2cc3c(cc2C)n(C)c(=O)c(=O)n3C)c(C)c1	-95	nt	i	i	i	i
O=C(NC(c1cccnc1)C(F)(F)F)c1cnn(-c2nccc(-c3cccs3)n2)c1C1CC1 (stereo not given)	nt	i	nt	nt	nt	nt
COc1ccc(NS(=O)(=O)c2cccc(C(=O)NCc3ccccn3)c2)cc1	i	i	i	i	i	i
COc1cccc(C(=O)N/N=C(/c2ccccc2)c2ccccn2)c1	-62	i	i	i	i	i
COc1ccccc1CNC(=O)C1CCN(Cc2nc(-c3cccc(Cl)c3)oc2C)CC1	i	i	i	34	i	i
O=C(Nc1cccc(S(=O)(=O)C(F)F)c1)c1ccc(Cl)c(S(=O)(=O)N2CCOCC2)c1	-34	i	i	i	i	i
COc1ccc(C2=NO[C@@H]3C(=O)N(C4CCCCC4)C(=O)[C@H]23)cc1OC	-35.3	i	i	i	i	i
Cc1nn2cnc3sc4c(c3c2nc1=O)CCCC4	-85.9	i	i	i	i	i
Cc1cccc(C)c1OCCN1C(=O)NC(C)(c2ccccc2)C1=O (stereo not given)	i	i	i	i	i	39.6
COc1cc(/C=C(/C#N)c2ccc(F)cc2)ccc1OCc1ccc(C(=O)O)o1	i	i	i	i	i	i
COc1ccc(CNC(=O)CCc2c(C)nn(-c3ccc(N4CCCCC4)nn3)c2C)cc1	i	i	i	i	i	i
CC(Oc1ccccc1)c1nnc(SCC(=O)NC2CC2)n1C (stereo not given)	i	i	i	i	i	i
COc1ccc(CNCCC(c2ccc(F)cc2)c2ccc(OC)cc2)cc1 (stereo not given)	i	i	i	34.2	i	i
CCN(CC(=O)Nc1c(F)cccc1F)C(=O)CCN1C(=O)C2CCCCC2C1=O (stereo not given)	i	i	i	i	i	i
Cc1nc(C(=O)O)sc1C1(C)CC(c2cccc([N+](=O)[O-])c2)=NO1 (stereo not given)	nt	i	nt	nt	nt	nt
CC1(C(=O)CSc2ncn[nH]2)CCC(=O)O1 (stereo not given)	-43	nt	i	i	i	i
O=C(CCn1c(=O)c2cccn2c2cccnc21)N1CCN(c2ccccc2F)CC1	i	i	i	i	i	i
COc1ccc(NC(=O)Nc2ccc(C(=O)N3CCOCC3)cc2)cc1OC	i	i	i	i	i	i
SMILES	D1 antag	GRP78 ERSR act	D1 PAM	D1 ag	TRHR ag	TRHR PAM
COC(=O)c1scc(C)c1NC(=O)C1CCCCC1	-44	i	i	i	i	i
COc1ccc(CNC(=O)C2CCN(c3nc4ccc(C)cc4[nH]3)CC2)cc1	i	i	i	37.6	i	i
C[C@H](C(=O)O)c1cccc(C(=O)c2ccccc2)c1	-54	i	i	i	i	i
CCCN(C(=O)c1ccc2c(SCC(=O)O)c3c(nc2c1)CCC3)c1cccc(C)c1	-39.5	i	i	i	i	i
O=C(CNC(=O)c1ccccc1)OC(CCc1ccccc1)C(=O)Nc1cc(C(F)(F)F)ccc1Cl (stereo not given)	-37	nt	i	i	i	i
COc1ccc(CC(=O)OCC(=O)c2ccc(OC)c(OC)c2)cc1	-31	i	i	i	i	i
CCNC(=S)Nc1cccc([N+](=O)[O-])c1	i	nt	i	i	i	i
COc1ccc(-n2c(SCC(=O)Nc3ccc(Cl)cc3)nc(O)c(Cc3ccccc3)c2=O)cc1	i	i	i	i	i	i
COc1cccc(CN2CC34CC(c5ccc(C(C)=O)cc5)C(CC3S2(=O)=O)O4)c1 (stereo not given)	nt	i	nt	nt	nt	nt
CCOc1ccc(NC(=O)c2ccccc2OC)cc1	i	i	40.8	i	i	i
COc1ccc(CCNc2nc3c(-c4cccc(C)c4)nnn3c3ccccc23)cc1OC	i	i	i	i	i	i
Cc1ccc(C(=O)N/C(=C\c2cccs2)C(=O)NC2CCCCC2)cc1	i	i	i	i	i	40
O=C(Cn1nnc(-c2cccc(C(F)(F)F)c2)n1)NC1CCCC1	i	i	i	i	i	i
CC(C)/C=C1\CC/C(=C\c2ccc(N(C)C)cc2)C1=O	-31	i	i	243	94	i
CCCN(CCC)C(C)C(=O)NCC1(c2ccccc2)CCCC1 (stereo not given)	-41	i	i	i	i	i
O=C(NCc1cccs1)c1cc(-c2ccc(O)cc2)on1	i	i	i	50	i	i
CCCCNC(=O)NS(=O)(=O)c1ccc(C(=O)O)cc1	nt	i	nt	nt	nt	nt
CC1CC(C)CN(C(=O)C2CCN(S(=O)(=O)c3ccc4c(c3)CC(C)N4C(=O)C3CC3)CC2)C1 (stereo not given)	-45	i	i	i	i	i
CCN(CC)c1ccc(NC2=C(Cl)C(=O)c3ccccc3C2=O)cc1	-38.7	i	i	i	i	i
O=C(Nc1cccc(O)c1)c1cc(-c2ccccc2Cl)on1	-36.4	i	i	i	i	i
CCCn1c(Oc2ccccc2)nc2c1c(=O)n(C)c(=O)n2C	-39	i	i	i	i	i
CC(C)OP(=O)(OC(C)C)C(NC(=O)c1ccccc1Br)C(N)=O (stereo not given)	i	i	i	i	i	31.9
COc1ccc(C2C3C=CCC(c4cccc(-c5ccc(N(C)C)cc5)c4)C3C(=O)N2Cc2ccccc2)cc1Cl (stereo not given)	nt	i	nt	nt	nt	nt
Cn1cc(/C=C2\SC(=S)N(NC(=O)c3cccc(Cl)c3)C2=O)c2ccccc21	i	i	i	i	i	i
O=C(CSc1nc2nn(-c3ccccc3)c(=O)c-2c2n1CCCCC2)Nc1ccccc1[N+](=O)[O-]	i	i	i	i	i	i
Cc1ccc(NC(=O)c2c(C)oc3ncn(CC(C)C)c(=O)c23)nc1	i	i	i	i	i	31
COc1ccc(S(=O)(=O)N(CCc2ccccc2)CC(=O)Nc2cc(C)cc(C)c2)cc1OC	-36	i	i	i	i	i
Cc1ccc(NS(=O)(=O)c2cc(C(=O)N3CCN(C)CC3)ccc2C)cc1	-34	i	i	i	i	i
